{
  "source": "the supplement of paper PMC8728848",
  "binders": {"B1": {"name": "Dectin-1 (Mus musculus), Q6QLQ4 (protein)", "chain": "GHNSGRNPEEKDNFLSRNKENHKPTESSLDEKVAPSKASQTTGGFSQPCLPNWIMHGKSCYLFSFSGNSWYGSKRHCSQLGAHLLKIDNSKEFEFIESQTSSHRINAFWIGLSRNQSEGPWFWEDGSAFFPNSFQVRNTAPQESLLHNCVWIHGSEVYNQICNTSSYSICEKEL"}},
  "assay_in_all_cases": "glycan array binding signal (z-score within array); higher = stronger binding",
  "settings_in_all_cases": "glycan notation: IUPAC condensed, linker removed",
  "key": {"[1]": {"target": "3dGal(b1-3)[Fuc(a1-4)]Glc", "method_in_brief": "(§1)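 Glycan array data came from 3228 arrays in the Consortium for Functional Glycomics database, and only arrays with an available protein sequence were kept. Glycan names were put into IUPAC-condensed notation, and columns mapping to the same glycan were averaged. The binding signal is a within-array Z-score, averaged across arrays of one protein sequence run at different concentrations or buffers and across linkers. A negative Z-score can be read as non-binding.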"}, "[2]": {"target": "Ara(a1-5)Ara(a1-5)Ara(a1-5)Ara(a1-5)Ara(a1-5)Ara(a1-5)Ara", "method_in_brief": "as §1"}, "Fuc(a1-6)GlcNAc": {"target": "Fuc(a1-6)GlcNAc", "method_in_brief": "as §1"}, "[3]": {"target": "Gal(b1-3)GalNAc(b1-4)[Neu5Ac(a2-3)]Gal(b1-4)Glc", "method_in_brief": "as §1"}, "Gal(b1-3)GlcNAc": {"target": "Gal(b1-3)GlcNAc", "method_in_brief": "as §1"}, "[4]": {"target": "Gal(b1-3)GlcNAc(b1-3)[Fuc(a1-3)[Gal(b1-4)]GlcNAc(b1-6)]Gal(b1-4)]GlcNAc(b1-6)[Gal(b1-4)]GlcNAc(b1-3)]Gal(b1-4)Glc", "method_in_brief": "as §1"}, "Gal3S(b1-4)GlcNAc": {"target": "Gal3S(b1-4)GlcNAc", "method_in_brief": "as §1"}, "Glc(a1-2)Glc(a1-2)Glc": {"target": "Glc(a1-2)Glc(a1-2)Glc", "method_in_brief": "as §1"}, "Glc(a1-4)Glc(a1-6)Glc": {"target": "Glc(a1-4)Glc(a1-6)Glc", "method_in_brief": "as §1"}, "Glc(a1-6)Glc(a1-6)Glc": {"target": "Glc(a1-6)Glc(a1-6)Glc", "method_in_brief": "as §1"}, "[5]": {"target": "Glc(b1-3)Glc(b1-3)Glc(b1-3)Glc(b1-3)Glc(b1-3)Glc(b1-3)Glc(b1-3)Glc(b1-3)Glc(b1-3)Glc(b1-3)Glc", "method_in_brief": "as §1"}, "[6]": {"target": "Glc(b1-3)Glc(b1-3)Glc(b1-3)Glc(b1-3)Glc(b1-3)Glc(b1-3)Glc(b1-3)Glc(b1-3)Glc(b1-3)Glc(b1-3)Glc(b1-3)Glc", "method_in_brief": "as §1"}, "[7]": {"target": "Glc(b1-3)Glc(b1-3)Glc(b1-3)Glc(b1-3)Glc(b1-3)Glc(b1-3)Glc(b1-3)Glc(b1-3)Glc(b1-3)Glc(b1-3)Glc(b1-3)Glc(b1-3)Glc", "method_in_brief": "as §1"}, "Glc(b1-3)Glc(b1-4)Glc": {"target": "Glc(b1-3)Glc(b1-4)Glc", "method_in_brief": "as §1"}, "[8]": {"target": "Glc(b1-3)Glc(b1-4)Glc(b1-4)Glc", "method_in_brief": "as §1"}, "[9]": {"target": "Glc(b1-4)Glc(b1-4)Glc(b1-4)Glc(b1-4)Glc(b1-4)Glc(b1-4)Glc(b1-4)Glc(b1-4)Glc(b1-4)Glc(b1-4)Glc", "method_in_brief": "as §1"}, "GlcA(b1-3)Gal": {"target": "GlcA(b1-3)Gal", "method_in_brief": "as §1"}, "[10]": {"target": "GlcA3S(b1-3)Gal(b1-4)GlcNAc(b1-3)Gal(b1-4)Glc", "method_in_brief": "as §1"}, "GlcNAc(b1-3)Gal(b1-4)Glc": {"target": "GlcNAc(b1-3)Gal(b1-4)Glc", "method_in_brief": "as §1"}, "[11]": {"target": "Man(a1-2)Man(a1-2)Man(a1-3)[Man(a1-2)Man(a1-6)[Man(a1-3)]Man(a1-6)]Man(b1-4)GlcNAc(b1-4)GlcNAc", "method_in_brief": "as §1"}, "[12]": {"target": "Man(b1-4)Man(b1-4)Man(b1-4)Man(b1-4)Man", "method_in_brief": "as §1"}, "[13]": {"target": "Neu(a2-3)Gal(b1-4)[Fuc(a1-3)]GlcNAc(b1-3)Gal(b1-4)Glc", "method_in_brief": "as §1"}, "[14]": {"target": "Neu5Ac(a2-3)Gal(b1-3)GalNAc(b1-4)[Neu5Ac(a2-3)]Gal(b1-4)Glc", "method_in_brief": "as §1"}, "[15]": {"target": "Neu5Ac(a2-3)Gal(b1-3)GlcNAc(b1-3)Gal(b1-4)Glc", "method_in_brief": "as §1"}, "[16]": {"target": "Neu5Ac(a2-3)Gal(b1-3)[Neu5Ac(a2-6)]GalNAc", "method_in_brief": "as §1"}, "[17]": {"target": "Neu5Ac(a2-3)Gal(b1-4)GlcNAc6S(b1-3)Gal6S(b1-3)GlcNAc6S", "method_in_brief": "as §1"}, "[18]": {"target": "Neu5Ac(a2-3)Gal(b1-4)[Fuc(a1-3)]GlcNAc(b1-3)Gal", "method_in_brief": "as §1"}, "[19]": {"target": "Neu5Ac(a2-6)Gal(b1-4)GlcNAc(b1-2)Man(a1-3)[Neu5Ac(a2-6)Gal(b1-4)GlcNAc(b1-2)Man(a1-6)]Man(b1-4)GlcNAc(b1-4)GlcNAc", "method_in_brief": "as §1"}, "[20]": {"target": "Neu5Ac(a2-6)Gal(b1-4)GlcNAc(b1-3)[Neu5Ac(a2-6)Gal(b1-4)GlcNAc(b1-6)]Gal(b1-4)Glc", "method_in_brief": "as §1"}},
  "note": "Shown is part of a subset that was picked to be rich in the strongest signals.",
  "data": [
    {"binder": "B1", "values": [
      {"measurement": "glycan array binding signal (z-score)", "setting": "[1]", "value": 0.092},
      {"measurement": "glycan array binding signal (z-score)", "setting": "[2]", "value": -0.064},
      {"measurement": "glycan array binding signal (z-score)", "setting": "Fuc(a1-6)GlcNAc", "value": -0.091},
      {"measurement": "glycan array binding signal (z-score)", "setting": "[3]", "value": -0.091},
      {"measurement": "glycan array binding signal (z-score)", "setting": "Gal(b1-3)GlcNAc", "value": -0.088},
      {"measurement": "glycan array binding signal (z-score)", "setting": "[4]", "value": 0.102},
      {"measurement": "glycan array binding signal (z-score)", "setting": "Gal3S(b1-4)GlcNAc", "value": -0.071},
      {"measurement": "glycan array binding signal (z-score)", "setting": "Glc(a1-2)Glc(a1-2)Glc", "value": -0.135},
      {"measurement": "glycan array binding signal (z-score)", "setting": "Glc(a1-4)Glc(a1-6)Glc", "value": 0.413},
      {"measurement": "glycan array binding signal (z-score)", "setting": "Glc(a1-6)Glc(a1-6)Glc", "value": -0.113},
      {"measurement": "glycan array binding signal (z-score)", "setting": "[5]", "value": 1.33},
      {"measurement": "glycan array binding signal (z-score)", "setting": "[6]", "value": 5.34},
      {"measurement": "glycan array binding signal (z-score)", "setting": "[7]", "value": 13.4},
      {"measurement": "glycan array binding signal (z-score)", "setting": "Glc(b1-3)Glc(b1-4)Glc", "value": -0.135},
      {"measurement": "glycan array binding signal (z-score)", "setting": "[8]", "value": -0.135},
      {"measurement": "glycan array binding signal (z-score)", "setting": "[9]", "value": 0.216},
      {"measurement": "glycan array binding signal (z-score)", "setting": "GlcA(b1-3)Gal", "value": -0.06},
      {"measurement": "glycan array binding signal (z-score)", "setting": "[10]", "value": -0.078},
      {"measurement": "glycan array binding signal (z-score)", "setting": "GlcNAc(b1-3)Gal(b1-4)Glc", "value": -0.029},
      {"measurement": "glycan array binding signal (z-score)", "setting": "[11]", "value": -0.004},
      {"measurement": "glycan array binding signal (z-score)", "setting": "[12]", "value": -0.113},
      {"measurement": "glycan array binding signal (z-score)", "setting": "[13]", "value": -0.091},
      {"measurement": "glycan array binding signal (z-score)", "setting": "[14]", "value": -0.039},
      {"measurement": "glycan array binding signal (z-score)", "setting": "[15]", "value": -0.091},
      {"measurement": "glycan array binding signal (z-score)", "setting": "[16]", "value": -0.069},
      {"measurement": "glycan array binding signal (z-score)", "setting": "[17]", "value": -0.054},
      {"measurement": "glycan array binding signal (z-score)", "setting": "[18]", "value": -0.091},
      {"measurement": "glycan array binding signal (z-score)", "setting": "[19]", "value": -0.091},
      {"measurement": "glycan array binding signal (z-score)", "setting": "[20]", "value": -0.091}
    ]}
  ]
}
